ChEMBL document CHEMBL3433997, “St. Jude Leishmania screening dataset” (2016)

Key:
Type in all cases: functional
[1] = molecular target: Solute carrier family 2, facilitated glucose transporter member 1 (Homo sapiens) (UniProt P11166); assay: ST_JUDE_LEISH: Cytotoxicity at 2uM final concentration against transgenic Leishmania Mexicana promastigotes LmGLUT1 that are glucose transport deficient and complemented with the human glucose transporter GLUT1. Activity is measured by DNA content using SYBR green in vitro
[2] = molecular target: Hexose transporter 1 (Plasmodium falciparum) (UniProt O97467); assay: ST_JUDE_LEISH: Cytotoxicity at 2uM final concentration against transgenic Leishmania Mexicana promastigotes LmPfHT that are glucose transport deficient and complemented with the Plasmodium falciparum hexose transporter. Activity is measured by DNA content using SYBR green in vitro
[3] = molecular target: Glucose transporter (Leishmania mexicana) (UniProt O61059); assay: ST_JUDE_LEISH: Cytotoxicity at 2uM final concentration against transgenic Leishmania Mexicana promastigotes LmGT2 that are glucose transport deficient and complemented with the L. Mexicana glucose transporter 2. Activity is measured by DNA content using SYBR green in vitro

Chain of Solute carrier family 2, facilitated glucose transporter member 1 (Homo sapiens) (P11166 whole entry): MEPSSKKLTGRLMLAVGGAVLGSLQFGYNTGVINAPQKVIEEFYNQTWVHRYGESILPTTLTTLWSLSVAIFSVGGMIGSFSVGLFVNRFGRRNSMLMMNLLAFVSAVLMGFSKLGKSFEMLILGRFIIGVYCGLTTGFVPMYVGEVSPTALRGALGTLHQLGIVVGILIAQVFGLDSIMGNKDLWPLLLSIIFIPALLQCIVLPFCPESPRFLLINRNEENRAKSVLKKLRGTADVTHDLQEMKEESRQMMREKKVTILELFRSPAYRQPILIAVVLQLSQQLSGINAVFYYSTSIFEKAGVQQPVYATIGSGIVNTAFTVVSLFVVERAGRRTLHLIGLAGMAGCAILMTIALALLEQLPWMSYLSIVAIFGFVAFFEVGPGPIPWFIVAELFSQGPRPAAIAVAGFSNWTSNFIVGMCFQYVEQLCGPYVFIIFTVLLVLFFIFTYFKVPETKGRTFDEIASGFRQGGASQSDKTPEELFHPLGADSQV

| Compound | inhibition [1] | inhibition [2] | inhibition [3] |
| --- | --- | --- | --- |
| Cc1cc(OCC2CCN(c3ccc(C(=O)NC4CC4)cn3)CC2)ccc1F | 0.67% | 1.45% | -6.22% |
| COc1cc2nc(NCCc3ccccc3)nc(NCc3ccc(C#N)cc3)c2cc1OC | 3.59% | 6.39% | 2.83% |
| CC1(C)C(N(O)C(=O)Nc2ccc(Cl)c(Cl)c2)N(c2ccc(Cl)c(Cl)c2)C(=O)N1CCc1ccccc1 (stereo unspecified) | -0.14% | 0.2% | 0% |
| Clc1ccccc1CNc1noc(-c2sccc2Br)n1 | 0.33% | 2.84% | 1.17% |
| OCCN1CCN(Cc2cccc(-c3cccc(-c4nc5cc(F)ccc5[nH]4)c3)c2)CC1 | 0.05% | 1.75% | -0.17% |
| c1ccc2sc(-c3csc(Nc4ccncc4)n3)nc2c1 | -1.14% | 1.09% | 6.37% |
| COc1ccc(CCNC(=O)c2cc(C)ccc2O)cc1-c1ccc(C(C)(C)C)cc1 | 4.36% | 2.89% | 4.35% |
| COC(=O)c1cccc(CN(CCC(O)(C(F)(F)F)C(F)(F)F)C(=O)CC2CCCC2)c1 | 3.39% | 1.44% | 1.91% |
| CC(=O)N(C)c1cccc(C(=O)Nc2cccc(-c3cccc(-c4nc5cc(C(F)(F)F)ccc5[nH]4)c3)c2)c1 | 12.3% | 12% | 5.52% |
| O=C(C=Cc1ccc(Cl)c(Cl)c1)NCCCCCN1CCC(CCCNS(=O)(=O)c2ccc(Br)cc2)CC1 | 3.69% | -0.68% | 4.73% |
| Cc1noc(C)c1-c1cccc(CNCc2cccc(-c3cccc(-c4nc5cc(F)ccc5[nH]4)c3)c2)c1 | -2.23% | 5% | 0.55% |
| Clc1nc2ccccn2c1C=Cc1ccc2ccccc2n1 | 2.64% | 3.43% | 2.76% |
| CCCN1CCN(c2ccc(NS(=O)(=O)c3ccc(C(=O)Nc4ccc(Cl)cc4)cc3)cc2)CC1 | 0.49% | 0.84% | -2.28% |
| CCOc1cc(C(=O)NCCc2ccc(Cl)c(Cl)c2)ccc1-c1nc2cc(Cl)ccc2[nH]1 | 1.92% | 0.01% | 1.26% |
| O=C(Nc1cccc(-c2nc3ccccc3[nH]2)c1)c1ccc(-c2cccc([N+](=O)[O-])c2)o1 | 4.88% | 5.59% | 7.27% |
| O=[N+]([O-])c1ccc(CNCCCCCCNCc2ccc([N+](=O)[O-])c3ccccc23)c2ccccc12 | 2.24% | 0.87% | 7.99% |
| CC(=O)Oc1ccc(C(=O)Oc2ccccc2C#CC#N)cc1OC(C)=O | -2.02% | 0.93% | -1.3% |
| CCNCc1ccc(-c2cccc(-c3nc4ccccc4[nH]3)c2)cc1 | 1.09% | 1.16% | 3.49% |
| Cc1cc(NC(c2ccc(Cl)cc2)c2ccc3cccnc3c2O)no1 (stereo unspecified) | 16.6% | 22.8% | 6.2% |

| Compound | inhibition [1] | inhibition [2] | inhibition [3] |
| --- | --- | --- | --- |
| CC(C)(C)c1ccc(CNCCOc2ccc(Nc3nnc(-c4ccc(-c5ncc[nH]5)cc4)o3)c3ccccc23)cc1 | 2.98% | 2.75% | 2.83% |
| Cc1ccc2nc3ccccc3c(NCCN3CCN(C)CC3)c2c1 | 39.1% | 50.6% | 21.1% |
| O=C(Cc1ccc[n+]([O-])c1)Nc1cccc(-c2cccc(-c3nc4cc(F)ccc4[nH]3)c2)c1 | 1.61% | 1.76% | 4.13% |
| CC(C)(C)c1ccc2[nH]c(-c3ccc(C(=O)NC4CCN(Cc5ccccc5)CC4)s3)nc2c1 | 3.39% | 2.69% | 1.79% |
| COc1ccc(C=Cc2cc(=N)c3ccccc3[nH]2)cc1Br | 1.57% | 2.29% | 1.29% |
| CN1CCN(c2ccnc3ccc(NC(=O)Nc4ccc(-c5ccccc5)cc4)cc23)CC1 | 3.26% | 2.25% | 2.96% |
| OC(CN(Cc1ccccc1)Cc1ccccc1)Cn1c2ccc(Cl)cc2c2cc(Cl)ccc21 (stereo unspecified) | -0.34% | 0.27% | 1.37% |
| Cc1cc(Nc2ccc3ccccc3c2)n2ncnc2n1 | -0.63% | -3.58% | -1.18% |
| CCn1c(Sc2ccc([N+](=O)[O-])c(C#N)c2)nnc1-c1cccc(Cl)c1 | 1.53% | 0.29% | -1.08% |
| N=c1c(C(=O)NCc2ccccc2)cc2c(=O)n3ccccc3nc2n1CCc1ccccc1 | 3.5% | 4.07% | 2.34% |
| CCN(CC)CCNC(=O)c1ccc(NC(=O)c2ccc(-c3cc(NC(=O)CC4CCCC4)ccc3C)cc2)cc1 | 2.1% | 1.64% | 2.4% |
| CC1(C)N=C(NC(=O)Nc2ccc([N+](=O)[O-])cc2)N=C(N)N1OCc1cccc2ccccc12 | 2.41% | 4.36% | 5.77% |
| COCCSc1nc2scc(C)c2c(=O)n1Cc1cccc(OC)c1 | 3.26% | 4.92% | 4.9% |
| O=S(=O)(c1ccc(OCc2ccc(Cl)cc2)cc1)c1cc2c(cc1OCc1ccccc1)CCN(C1CCC1)CC2 | 7.19% | 4.84% | 7.79% |
| COc1ccc2nccc([C@@H](O)CN3CCC(NCc4ccc5scnc5c4)CC3)c2c1 | 3.81% | 2.6% | 3.04% |
| N#CN1CC[C@@H](OC(=O)N[C@@H]2C[C@H]2c2ccccc2)C1 | 8.37% | 7.38% | 4.43% |
| CC(C)n1ncc2c(C(=O)N3CCCCCC3)cc(-c3ccccc3)nc21 | -0.35% | -0.92% | -5.3% |
| CN1CCC(Oc2ccc(CN3CC[C@H](NC(=O)c4ccc(Cl)c(Cl)c4)C3)cc2Cl)C1 (stereo partly specified) | 15.3% | 16% | 3.89% |
